Results as given in PubChem BioAssay AID1984 (Sanford-Burnham Center for Chemical Genomics, 2009).
The whole screen tested about 290,000 compounds, of which about 35 (0.01%) were called active. Only a selection was taken, and actives are over-represented in it overall. Unmarked numbers belong to inactive results.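 Rule for the calls: active = EGFP signal decrease of at least 30% at 10 µM or well 3 SD below plate mean, unless failing retest; inactive = the rest, including hits failing retest or dose response.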

Target: p/CIP-EGFP fusion (nuclear receptor coactivator 3, mouse) (UniProt Q05BA5)
Experiment: p/CIP-EGFP fusion destabilizers, primary screen, fluorescence, F442A cells (AID 1984)
Settings: 16 h, at 10 µM, active compounds read high

p/CIP-EGFP fusion (nuclear receptor coactivator 3, mouse), sequence (Q05BA5 1-1403): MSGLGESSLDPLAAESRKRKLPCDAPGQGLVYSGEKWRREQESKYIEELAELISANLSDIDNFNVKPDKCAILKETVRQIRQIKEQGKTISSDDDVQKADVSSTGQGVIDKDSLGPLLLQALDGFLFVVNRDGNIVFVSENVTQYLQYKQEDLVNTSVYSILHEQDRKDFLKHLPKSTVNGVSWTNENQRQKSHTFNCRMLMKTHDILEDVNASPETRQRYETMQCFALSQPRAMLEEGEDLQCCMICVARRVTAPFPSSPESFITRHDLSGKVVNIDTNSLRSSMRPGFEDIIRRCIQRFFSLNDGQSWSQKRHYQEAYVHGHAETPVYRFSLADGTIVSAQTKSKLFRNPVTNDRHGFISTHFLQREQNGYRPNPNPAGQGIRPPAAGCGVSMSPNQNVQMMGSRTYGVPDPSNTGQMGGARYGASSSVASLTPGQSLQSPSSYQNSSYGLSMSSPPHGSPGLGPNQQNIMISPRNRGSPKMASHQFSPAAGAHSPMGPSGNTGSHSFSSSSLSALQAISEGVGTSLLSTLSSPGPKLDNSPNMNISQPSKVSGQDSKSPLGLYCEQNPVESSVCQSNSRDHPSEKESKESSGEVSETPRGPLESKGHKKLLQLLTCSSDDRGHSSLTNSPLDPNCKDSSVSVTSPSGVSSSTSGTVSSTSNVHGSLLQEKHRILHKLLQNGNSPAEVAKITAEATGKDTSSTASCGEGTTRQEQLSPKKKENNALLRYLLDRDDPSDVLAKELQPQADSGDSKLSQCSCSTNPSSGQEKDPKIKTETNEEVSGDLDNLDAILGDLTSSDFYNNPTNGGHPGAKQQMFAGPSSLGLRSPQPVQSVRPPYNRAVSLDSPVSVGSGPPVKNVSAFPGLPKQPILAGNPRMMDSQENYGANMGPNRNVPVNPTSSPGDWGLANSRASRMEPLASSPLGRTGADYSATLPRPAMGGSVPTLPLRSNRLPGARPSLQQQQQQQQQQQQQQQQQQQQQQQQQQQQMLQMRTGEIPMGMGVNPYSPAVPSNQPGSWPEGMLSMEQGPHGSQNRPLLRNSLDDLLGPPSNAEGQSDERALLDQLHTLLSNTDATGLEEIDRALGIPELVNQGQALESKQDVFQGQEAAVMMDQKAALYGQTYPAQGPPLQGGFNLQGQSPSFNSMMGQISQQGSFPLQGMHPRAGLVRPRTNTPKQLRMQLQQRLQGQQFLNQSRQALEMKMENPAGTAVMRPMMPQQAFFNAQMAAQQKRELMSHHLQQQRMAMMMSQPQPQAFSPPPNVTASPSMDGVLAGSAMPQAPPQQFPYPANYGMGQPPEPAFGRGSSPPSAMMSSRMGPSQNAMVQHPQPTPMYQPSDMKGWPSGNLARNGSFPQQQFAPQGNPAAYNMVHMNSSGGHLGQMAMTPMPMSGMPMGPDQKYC

Row | Compound | decrease of EGFP signal
1 | c1ccc(-n2cccc2)c(N2CCCCC2)c1 | -13.4%
2 | C=C(C)C(=O)O[C@H]1C/C(C)=C\C(=O)/C=C(\C)[C@H](O)[C@@H]2OC(=O)C(=C)[C@@H]21 | -31.6%
3 | CCOC(=O)C1CCN(Cc2nnc(-c3cccc(Br)c3)o2)CC1 | -16.9%
4 | CC1C(=O)N(Cc2ccccc2)c2ccccc2N1C(=O)c1ccccc1 (stereo not drawn) | -15.4%
5 | CC(C)(C)c1ccc(C(=O)N2CCN(CCNC(=O)C(=O)Nc3ccc(F)cc3)CC2)cc1 | -21.5%
6 | CCOc1ccc(CN(C)C(=O)c2ccc(=O)[nH]c2)cc1 | 5.1%
7 | COCCCNc1nc2c(-c3cccc(C)c3)nnn2c2ccc(Cl)cc12 | -12%
8 | Cn1nccc1C(=O)NC1CCCc2c1cnn2-c1ccc(F)cc1F (stereo not drawn) | -26.2%
9 | CC(=O)N1CCOc2ccc(S(=O)(=O)N3CCC(C(=O)Nc4ccccc4F)CC3)cc21 | 11.8%
10 | NC(=O)c1cc(S(=O)(=O)N2CCCC2)ccc1OCc1ccc(F)cc1 | -4.5%
11 | N#CC(C#N)=CN=c1ccn(Cc2ccc(Cl)cc2Cl)cc1 | -1.4%
12 | O=C(O)CCCCCCCCc1cn(CN2C(=O)c3ccccc3C2=O)nn1 | -13.1%
13 | O=C(c1ccc(Cl)cc1)N1N=C(c2ccccn2)CC1(O)C(F)(F)F (stereo not drawn) | 1.2%
14 | Cc1ccc(OCC(=O)Nc2ccccc2C(=O)NC2CC2)cc1C | 1.1%
15 | COc1ccc(OC)c(CCNC(=O)CCn2ccc3cc(S(=O)(=O)N4CCCC4)ccc32)c1 | 1%
16 | CCN1N=C(c2ccccc2)CCC1=O | 5.6%
17 | COCCCN1C(=O)c2ccc(C(=O)OCC(=O)NCc3ccccc3OC)cc2C1=O | -12.5%
18 | CCCCC(=O)Nc1nnc(S(=O)(=O)N(C)Cc2ccco2)s1 | 0.2%
19 | CCc1ccc(Oc2coc3cc(O)ccc3c2=O)cc1 | -7.6%
20 | CCCn1c(NC(=O)C23CC4CC(CC(O)(C4)C2)C3)nc2ccccc21 | 0.5%

Row | Compound | decrease of EGFP signal
21 | O=C(NCCC1=CCCCC1)c1ccc(Cl)c([N+](=O)[O-])c1 | -6.4%
22 | COC(c1ccccc1)(c1ccccc1)C(Oc1nc(C)cc(C)n1)C(=O)O (stereo not drawn) | 0%
23 | CC(Sc1nnnn1C)C(=O)NC(=O)NC1CCCCC1 (stereo not drawn) | 12.9%
24 | C=CCNC(=O)COC(=O)CNC(=O)c1cc(Cl)cc([N+](=O)[O-])c1 | 32% (active)
25 | COc1ccc(C(=O)NC(C)CCc2ccccc2)c(OC)c1 (stereo not drawn) | -12.7%
26 | Cc1cccc(-c2nc3ccc(C(=O)NCCN4CCN(C)CC4)cc3nc2-c2cccc(C)c2)c1 | -5%
27 | O=C(CNC(=O)c1ccccc1)Oc1ccc([N+](=O)[O-])cc1 | -14%
28 | O=C(Nc1ccc(O)cc1)c1ccc(NC(=O)c2ccco2)cc1 | -4.6%
29 | CCc1cccc(NC(=S)N(CCN(C)C)C2CCN(C(C)C)CC2)c1 | 2.9%
30 | C=CCc1cc(C)ccc1OCCCn1ccnc1 | 10.1%
31 | Cc1nn(-c2ccccc2)c(Cl)c1/C=N/NC(=O)c1nn(C)cc1[N+](=O)[O-] | -5.8%
32 | Cc1ccc(C(=O)N/C(=C\c2cn(C)c3ccccc23)C(=O)N2CCN(C)CC2)cc1 | 3.7%
33 | COc1ccc(C2Nc3ccccc3C(=O)N2c2ccc(Cl)cc2)cc1Cn1cc([N+](=O)[O-])cn1 (stereo not drawn) | -4.3%
34 | CCOc1cc(CN2CCCC(CO)(Cc3ccc(F)cc3F)C2)ccc1OC (stereo not drawn) | -5.3%
35 | O=C(CN1CCN(S(=O)(=O)c2ccc(Br)cc2)CC1)Nc1ccccc1C(=O)c1ccccc1 | -4.8%
36 | O=C1NC(=O)C(c2ccc(Cl)cc2)N1 (stereo not drawn) | -72.8%
37 | CCCC1(C(=O)OCC)NC(c2ccc(N(C)C)cc2)C2C(=O)N(c3ccc4c(c3)OCCO4)C(=O)C21 (stereo not drawn) | -13.2%
38 | CCCCC(O)(CCCC)C(=O)NN(C(=O)CCl)c1ccccc1 | -2.8%
39 | CCc1cccc(NC(=O)CCCN2C(=O)C(c3ccccc3)Oc3cccnc32)c1 (stereo not drawn) | 4.5%
40 | Cn1c(SCc2ccc(F)cc2)nnc1-c1ccncc1 | -10.6%

Row | Compound | decrease of EGFP signal
41 | CC(=O)[C@@]12O[C@@H]1C[C@H]1[C@@H]3CC[C@H]4C[C@@H](O)CC[C@]4(C)[C@H]3CC[C@@]12C | -26.4%
42 | C=CCn1c(C23CC4CC(CC(C4)C2)C3)n[nH]c1=S | -8.9%
43 | CC(C)c1ccc(S(=O)(=O)N2CCC3(CC2)OCCO3)cc1 | 0.3%
44 | CCCCn1c(N)c(N(CCOC)C(=O)c2oc3ccc(OC)cc3c2C)c(=O)[nH]c1=O | 9.8%
45 | Cc1nc(-c2ccc(F)cc2)c(CC(=O)N2CCN(S(=O)(=O)c3ccc(F)cc3)CC2)s1 | 5.1%
46 | COc1cc(CCC(=O)Nc2ccncc2Cl)cc(OC)c1OC | -2.4%
47 | COCc1ccc(CN2CCC(Oc3ccc(C(=O)NCc4ccccn4)cc3)CC2)o1 | -10.7%
48 | CCOc1ccc(S(=O)(=O)N2CCC(c3ccccc3)CC2)cc1C(=O)O | 2.8%
49 | CC(=O)N1c2ccc(S(=O)(=O)N3CCCC(C(=O)NCc4ccc(Cl)cc4)C3)cc2CC1C (stereo not drawn) | -5.2%
50 | CC(C(=O)c1ccc(-c2ccccc2)cc1)[n+]1cccc(Br)c1 (stereo not drawn) | -9.6%
51 | CCCN(CCC)c1nc2c(C)cccn2c(=O)c1/C=C1/SC(=S)N(Cc2ccco2)C1=O | -656%
52 | COc1cc(NC(=O)c2ccc(-c3csc(C)n3)cc2)c(OC)cc1Cl | -15.5%
53 | O=C(Nc1cccc(-n2cnnn2)c1)c1cccnc1 | 2.8%
54 | Cc1ccc(N(Cc2cc(=O)[nH]c3ccccc23)C(=O)CCl)cc1 | -8.8%
55 | COc1cc(C2C(N3C(=O)c4ccccc4C3=O)C(=O)N2c2ccc(C)c(C)c2)cc(OC)c1OC (stereo not drawn) | 8.2%
56 | Cc1[nH]c2ccccc2c1C(=O)CN1CCCC(C)C1 (stereo not drawn) | -10.8%
57 | O=C(O)c1ccccc1C(=O)NC1=NN(c2ccccc2)CC1 | 13.1%
58 | CC(Oc1cc2oc(=O)c3c(c2cc1Cl)CCCC3)C(=O)NCc1ccncc1 (stereo not drawn) | -2.1%
